Source: PubChem BioAssay
Mm-Cpn inhibitor – inhibitors of Methanococcus maripaludis chaperonin TRiC (MmCpn). purified Mm-Cpn ATPase, ADP Transcreener TR-FRET. Potency, µM (titrated, usually from 76.9 µM), without a hit: at the top dose activity, negative = inhibition, actives largely listed as inhibitors. 0.031% of 330,000 active; also: potency is read from the fitted curve at half-maximal effect; nearly all actives have a fitted effect of over 80% in size
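Quantitative HTS used 25 nM Mm-CPN and 10 uM ATP in magnesium/KCl Tris buffer, pH 7.4, with 1 mM DTT. Hydrolysis ran 30 min at 37°C; ADP was read by HTRF.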
CCT modulator – modulators of cytosolic chaperonin (CCT/TRiC) activity; 0.3% of 360,000 active; activity change, % (test concentration not listed), hits read low; purified chaperonin ATPase assay, HTRF ADP detection, 30 min; AID 651819; in the data active = activity change below about -30%
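We incubate TRiC, 40 or 20 nM final, with library compounds at 76 uM and 10 uM ATP for 30 min at 37 °C. ADP formed is detected with Transcreener HTRF reagents after 30 min at room temperature.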
G9a inh – blocks human histone lysine methyltransferase G9a | Q96KQ7 | G9a H3K9 monomethylation, AlphaScreen, 2 h | Potency, µM (doses to about 102 µM), inactives show at the top dose activity, negative = inhibition, hits mostly inhibitors | 8.8% of 350,000 active; also: potency is read from the fitted curve at half-maximal effect; nearly all actives have a fitted effect of over 75% in size
Target sequence (Q96KQ7 913-1193 limits assumed): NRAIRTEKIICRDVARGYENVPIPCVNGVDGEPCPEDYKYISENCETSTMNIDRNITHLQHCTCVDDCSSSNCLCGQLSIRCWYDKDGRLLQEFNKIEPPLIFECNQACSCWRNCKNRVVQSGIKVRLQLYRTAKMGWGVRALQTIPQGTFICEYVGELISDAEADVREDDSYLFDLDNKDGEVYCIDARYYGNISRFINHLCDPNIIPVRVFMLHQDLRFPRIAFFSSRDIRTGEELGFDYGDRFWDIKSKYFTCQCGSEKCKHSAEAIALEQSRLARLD
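Compounds were preincubated with 20 nM G9a for 15 min, after which biotinylated H3K9 peptide (500 nM) and SAM (20 uM) started a 2 h room-temperature reaction. Monomethylated product was quantified by antibody-based AlphaScreen chemiluminescence.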
VDR inhibitor – vitamin D3 receptor (human) inhibition; VDR-SRC2-3 peptide fluorescence polarization, 2 h; Potency, µM, for inactives: max response, negative = inhibition, most hits filed as inhibitors; 0.93% of 400,000 active; AID 504847; also: potency is read from the fitted curve at half-maximal effect
Target sequence (P11473 whole entry, looked up): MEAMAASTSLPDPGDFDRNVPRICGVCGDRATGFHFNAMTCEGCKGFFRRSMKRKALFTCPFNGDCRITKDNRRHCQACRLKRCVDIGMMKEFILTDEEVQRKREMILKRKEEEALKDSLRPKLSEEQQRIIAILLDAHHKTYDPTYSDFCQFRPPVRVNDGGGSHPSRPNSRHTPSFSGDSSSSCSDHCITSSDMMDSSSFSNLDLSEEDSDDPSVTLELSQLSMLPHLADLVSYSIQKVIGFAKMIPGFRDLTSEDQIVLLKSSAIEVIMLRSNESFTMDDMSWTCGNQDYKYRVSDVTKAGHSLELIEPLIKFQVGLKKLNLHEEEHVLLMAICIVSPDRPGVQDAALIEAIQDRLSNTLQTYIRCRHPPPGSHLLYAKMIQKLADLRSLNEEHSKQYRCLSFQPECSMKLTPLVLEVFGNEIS
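VDR–SRC2-3 interaction, FP format. Cmpds 23 nl via pintool, brief spin, 2 h ambient incubation.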
PLK1 PBD block – PLK1 (human) polo-box domain binding inhibition. Potency, µM, for the others: max response, negative = inhibition, most hits filed as inhibitors. 2.8% of 360,000 active. P53350. Plk1 PBD binding of FITC phosphopeptide, fluorescence polarization. AID 720504; also: potency is read from the fitted curve at half-maximal effect; series mostly up to about 57 µM; nearly all actives have a fitted effect of over 65% in size
Sfp PPTase inh – blocks B. subtilis Sfp PPTase activity; 3.5% of 310,000 active; Biochemical Sfp PPTase activity, qHTS; Potency, µM, without a hit: largest response in the series, negative = inhibition, usual class: inhibitors;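 also: the enzyme is Sfp with the accession as filed and its product quenches rhodamine fluorescence; potency is read from the fitted curve at half-maximal effect; 0% = enzyme reaction without inhibitor and -100% = no enzyme wells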
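Sfp 15 nM + cpd, 15 min RT; start w/ rhodamine-CoA 5 uM, BHQ-2-YbbR 12.5 uM (final); 50 mM Hepes pH 7.6, 10 mM MgCl2, 0.01% NP-40, 0.01% BSA; read 525/598 nm at 0 and 30 min.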
* = called active by the depositor; ? = inconclusive; nt = no result given; [ ] = another dose, or the depositor's remark. Hits are enriched below; roughly 10% of the tested compounds scored in any of these assays. Unless noted, calls follow the shape of the dose curve; as a rule, active = well fitted curve in the direction sought with a large enough effect; inconclusive = small, poorly fitted or top-dose-only effect, or another doubt; inactive = no such curve, though single readings can be large; an effect the other way counts as inactive or inconclusive. Unless noted, % is scaled to controls: 0 for no effect and ±100 for the full control effect.

SMILES | Mm-Cpn inhibitor | CCT modulator | G9a inh | VDR inhibitor | PLK1 PBD block | Sfp PPTase inh
CCN(CC)S(=O)(=O)c1cccc(NC(=O)CNC2CCCCCC2)c1 | 1% | -1 | 35µM* | -3% | -2% | -9%
Fc1ccccc1C(c1nnnn1Cc1ccc2c(c1)OCO2)N1CCN(Cc2ccco2)CC1 (stereo not drawn) | -2% | 2 | 50µM* | -4% | -5% | 2%
COc1ccc2[nH]c3ccccc3c2c1 | 1% | -6 | -36% | -7% | -4% | -7%
CCCCOc1ccc(-c2nnc(-c3ccncc3)o2)cc1 | 0% | 1 | 12% | -14% | 1% | -5%
c1ccc(Cc2nnc3sc(-c4cccs4)nn23)cc1 | -2% | -2 | 2.2µM* | ? | 15µM* | 10%
CCOc1ccccc1NC(=O)c1c(NCc2ccc(OC)c(OC)c2OC)sc2c1CCC(C)C2 (stereo not drawn) | nt | nt | ? | -4% | nt | nt
COc1cccc(NC(=S)NCCN2CCOCC2)c1 | 3% | -2 | 23%[59 µM] | -15% | -19% | 5%
CCc1nnc2c(NCc3ccccc3OC)nc3ccccc3n12 | nt | nt | -4%[59 µM] | 3% | nt | nt
COc1cc2c(cc1OC)/C(=C/C(=O)c1ccc(OC)c([N+](=O)[O-])c1)NCC2 | 0% | 1 | 8% | -20% | -13% | 2%
O=C1CSC(=S)N1Nc1ccccc1 | nt | -34* | nt | 19% | -29% | nt
CN(C)/N=C/c1ccc(Sc2ccccc2[N+](=O)[O-])o1 | 1% | 0 | 25µM* | -18% | 6µM* | -3%
COc1ccc(NC(=S)NCCCCCC(=O)C[N+](=O)[O-])cc1 | -7% | 0 | 22µM* | ? | 24µM* | -34%
O=C(O)Cc1c(O)ccc2ccccc12 | -9% | 2 | 6%[12.7 µM] | 6% | -4% | 14%
C=CCN(CC=C)CCOc1ccccc1F | 0% | -2 | 7.1µM* | -14% | ? | ?
COc1cccc(CNCc2ccccc2OC)c1 | -1% | -2 | 32µM* | -18% | -10% | -3%
O=[N+]([O-])c1ccc(SNc2ccccc2)c([N+](=O)[O-])c1 | nt | -3 | nt | -9% | -14% | nt
COc1ccc(OCc2nnc3n2N=C(c2ccc(OC)cc2)CS3)cc1 | 2% | -1 | 50µM* | -6% | ? | 11%
CC1CCN(S(=O)(=O)c2ccc3c(c2)c(=O)c(C(=O)N2CCN(c4cccc(Cl)c4)CC2)cn3C)CC1 | nt | nt | 5%[59 µM] | -9% | nt | nt
CC(C)(C)OC(=O)NCC12C=CC(O1)C1C(=O)N(Cc3ccccc3)C(=O)C12 (stereo not drawn) | 2% | -1 | 10µM* | 4% | -9% | 71µM*
O=C(CCS(=O)(=O)c1ccc(F)cc1)Nc1nc(-c2ccncc2)cs1 | 1% | 1 | 7.9µM* | ? | 12µM* | 13µM*
Cc1ccc(-c2nc(CS(=O)CC(=O)NC3CCCCC3)c(C)o2)cc1 (stereo not drawn) | 0% | -7 | ? | 0% | -16% | 3%
Fc1ccc(COc2ccc(Br)cc2CNCC2CCCO2)cc1 (stereo not drawn) | -3% | 2 | 50µM* | 21% | -11% | -10%
COC(=O)c1ccc(/C=C2\N=C(SC)SC2=O)cc1 | -1% | 1 | -1% | -3% | -2% | ?
Cc1ccc(S(=O)(=O)N(C)CC(=O)OCC(=O)NC(=O)Nc2ccc3c(c2)OCCO3)cc1 | 0% | 1 | -14%[59 µM] | ? | 27µM* | -13%
CC1CC(C)(C)NC(=S)N1CCCC(=O)Nc1ccc(Cl)cc1 (stereo not drawn) | -3% | 0 | -1% | 5% | -10% | 18%
SMILES | Mm-Cpn inhibitor | CCT modulator | G9a inh | VDR inhibitor | PLK1 PBD block | Sfp PPTase inh
COCCOCC(O)CN1CCN(c2ccccc2)CC1 (stereo not drawn) | 0% | 1 | ? | -3% | -7% | ?
COc1ccc(-c2n[nH]c(=S)n2N)c(OC)c1 | 0% | 0 | 6.3µM* | 0% | 8.4µM* | 35µM*
O=C(CN1C(=O)NC2(CCCC2)C1=O)OCC(=O)c1cccc(Cl)c1 | 0% | 0 | 50µM* | 10% | -5% | nt
Cc1cc2n(n1)SC(Nc1ccc(F)cc1)N2 (stereo not drawn) | -2% | 2 | 1.4µM* | -5% | 0% | -4%
CC(=O)SC1CC2=CC(=O)CC[C@@]2(C)C2CC[C@@]3(C)[C@@H](CC[C@@]34CCC(=O)O4)C12 (stereo partly drawn) | nt | nt | -17%[2.33 µM] | -6% | nt | -4%
O=C(NCc1ccc(F)cc1)c1ccc(NC(=O)N2CC3CCCN3c3ccccc32)cc1 (stereo not drawn) | nt | nt | 18%[59 µM] | 24% | nt | nt
CCOC(=O)CSc1nc2ccc(NC(C)=O)cc2s1 | -1% | 1 | 23% | -13% | -19% | 8%
O=C(NN(C(=O)c1ccccc1)c1ccccc1)c1ccccc1 | 0% | 0 | 22µM* | 16% | -1% | 13%
CC(=O)c1ccc(S(=O)(=O)N2CCN(C(=O)c3ccc(N)c([N+](=O)[O-])c3)CC2)cc1 | -5% | -2 | 40%[12.7 µM] | -21% | -2% | nt
Fc1cccc(C2NC(=S)NC3=C2N2CCC3CC2)c1 (stereo not drawn) | -1% | -3 | -17% | 2% | -17% | 2%
CCOc1ccc(C2=NNC(c3cccs3)=Nc3ccc(OC)cc32)cc1 | 0% | -1 | 11µM* | 4% | -18% | -12%
CCCC(C)C(=O)Nc1nc(C)c(-c2csc(Nc3cc(OC)ccc3OC)n2)s1 (stereo not drawn) | ? | -3 | 14µM* | -7% | -8% | 16%
O=C(Nc1ccnn1C1CCN(CC2CC=CCC2)CC1)c1ccccc1 (stereo not drawn) | -2% | -54* | 6%[12.7 µM] | -12% | 0% | 17%
CCOC(=O)N1CCC(N2CCN(S(=O)(=O)c3ccc(Cl)cc3)CC2)CC1 | 0% | -3 | ? | 0% | -7% | 50µM*
Cc1ccccc1-n1c(Cn2c(=O)sc3ccccc32)nnc1SCC(=O)NCC1CCCO1 (stereo not drawn) | 0% | 2 | ? | -7% | 21µM* | 13%
COCCN1C(=O)C(O)=C(C(=O)c2cccs2)C1c1ccccc1 (stereo not drawn) | -10% | 1 | 18µM* | -10% | -3% | 4%
c1ccc(COc2ccc(CN3CCN(c4ccccn4)CC3)cc2)cc1 | 1% | 1 | 56µM* | 5% | 0% | ?
Cc1ccc2nc(-c3cccc(NC(=O)c4cccc5c(Cl)cccc45)c3)oc2c1 | nt | nt | -21%[59 µM] | -1% | nt | nt
O=[N+]([O-])c1cccc(-c2csc(N/N=C/c3cccc(O)c3)n2)c1 | 2% | 1 | 35µM* | 18% | -26% | 50µM*
COc1ccc(Cl)cc1NS(=O)(=O)c1ccc2c(c1)NC(=O)CC(=O)N2 | nt | nt | -6%[59 µM] | -3% | nt | nt
Cc1ccc(CCNC(=O)C2CC(c3cc(C(F)(F)F)cc(C(F)(F)F)c3)=NO2)cc1 (stereo not drawn) | 0% | 0 | 30%[59 µM] | 6% | -4% | 2%
CCOc1cccc(C(=O)NC(=S)Nc2cccc(C)c2)c1 | 1% | -1 | -15%[59 µM] | -9% | 0% | -7%
CN(C)/C=N/c1nc2ncc(-c3ccc(Cl)cc3)c(/N=C/N(C)C)n2n1 | -3% | -2 | 7% | -8% | 27µM* | 22%
